SMILES strings stand for the structures. Compounds without any hit were thinned out: in the full panel of roughly 83,000, 20% have a hit.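 96-well plates, one dose, 48 hours. Percent growth reported; active if below 10.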 Unmarked numbers belong to inactive results. Active and inactive are the calls of the source.

Some test systems named below: SK-MEL-2 melanoma; EKVX NSCLC; SN12C renal; UO-31 renal; TK-10 renal; ACHN renal; CAKI-1 renal; A498 renal; CCRF-CEM leukemia; MOLT-4 leukemia; SR leukemia; RPMI-8226 leukemia; OVCAR-8 ovarian; OVCAR-5 ovarian; SK-OV-3 ovarian; IGROV1 ovarian; OVCAR-3 ovarian; HS 578T breast; NCI/ADR-RES ovarian; OVCAR-4 ovarian.
Holding throughout (experiment): NCI-60 one-dose screen, 48 h (100 = growth as untreated, 0 = no growth, -100 = all killed)
Details in all cases: 10 µM

With `COc1cc2c(cc1NC(=O)C(Cl)Cl)-c1ccc(NC(=O)C(Cl)Cl)cc1C2`, the growth was -14.7% (active) in the test with SK-MEL-2 melanoma; -9.2% (active) with EKVX NSCLC; 58.6% in the test on SN12C renal; -9.34% (active) in the test on UO-31 renal; -12.3% (active) in the test with TK-10 renal; -43.4% (active) with ACHN renal. Moreover, the growth was -35.4% (active) in the test with CAKI-1 renal; 10.1% in the test with A498 renal; 81.9% in the test on CCRF-CEM leukemia; 94.8% with MOLT-4 leukemia; 86.4% in the test with SR leukemia; 1.01% (active) in the test with RPMI-8226 leukemia. In addition, the growth with OVCAR-8 ovarian was -22.8% (active); in the test on OVCAR-5 ovarian, 10.2%; with SK-OV-3 ovarian it was 56.3%; in the test with IGROV1 ovarian, 43.1%; in the test with OVCAR-3 ovarian, -44.6% (active); in the test on HS 578T breast, 13.6%. In addition, the growth in the test on NCI/ADR-RES ovarian was -39.2% (active).
Take `CC(C)c1ccc(C(C)C(=O)N(CC2=C(C(C)c3ccccn3)c3ccccc3C2)C(C)C)cc1` (stereo not given): the growth in the test on SK-MEL-2 melanoma was 24.1%; in the test with EKVX NSCLC it was 13.6%; in the test on SN12C renal, 34%; in the test with UO-31 renal, -12.2% (active); with TK-10 renal it was 53.8%; with ACHN renal it was 36.6%. Besides, the growth was 3.55% (active) with CAKI-1 renal; 49.1% with A498 renal; 30.4% in the test on CCRF-CEM leukemia; 24.2% in the test on SR leukemia; 14.6% with RPMI-8226 leukemia; 46.6% in the test on OVCAR-8 ovarian. For the same compound, the growth in the test on OVCAR-5 ovarian was 64.7%; with OVCAR-4 ovarian, 30.2%; in the test on OVCAR-3 ovarian, 29.7%; with HS 578T breast it was 47.4%; in the test with NCI/ADR-RES ovarian, 24.2%.
As for `Cc1n[nH]c(C)c1N=Nc1cccc2c1C(=O)c1ccccc1C2=O`, the growth is 105% with SK-MEL-2 melanoma; 61.8% with EKVX NSCLC; 91.6% in the test on SN12C renal; 66.4% in the test on UO-31 renal; 97.8% with TK-10 renal; 80% with ACHN renal. For the same compound, the growth in the test with CAKI-1 renal was 73.6%; with A498 renal, 55.2%; in the test on MOLT-4 leukemia, 84.5%; in the test with SR leukemia, 91.4%; in the test on RPMI-8226 leukemia, 104%; in the test with OVCAR-8 ovarian it was 91.3%. The growth with OVCAR-5 ovarian is 91.8%; with OVCAR-4 ovarian, 89.5%; with SK-OV-3 ovarian, 93.6%; in the test on IGROV1 ovarian, 84.1%; in the test with OVCAR-3 ovarian it was 106%; in the test with HS 578T breast it was 96.7%. For the same compound, the growth in the test with NCI/ADR-RES ovarian was 89.1%.
Turning to `CC[C@@H](C(=O)[C@H](C)[C@H](O)[C@@H](C)[C@H]1O[C@H]([C@@H](CC)C(=O)O)CC[C@H]1C)C1O[C@]2(C=C[C@@H](O)[C@]3(CC[C@@](C)([C@H]4CC[C@](O)(CC)[C@H](C)O4)O3)O2)[C@H](C)C[C@@H]1C` (stereo not given in full), the growth in the test with SK-MEL-2 melanoma was 13.7%; in the test with EKVX NSCLC it was 31.3%; with SN12C renal it was 11.8%; with UO-31 renal, 34.5%; in the test on TK-10 renal, 56.5%; in the test on ACHN renal, 31.2%. Besides, the growth is 22.2% with CAKI-1 renal; -69.6% (active) in the test on A498 renal; 17.3% with MOLT-4 leukemia; 22.5% in the test with SR leukemia; -7% (active) with RPMI-8226 leukemia; 49.1% in the test with OVCAR-8 ovarian. The growth in the test with OVCAR-5 ovarian was 41.9%; with OVCAR-4 ovarian, 43.4%; in the test with SK-OV-3 ovarian, 42.5%; with IGROV1 ovarian, 41.1%; in the test on OVCAR-3 ovarian, 25.8%; in the test on HS 578T breast, 21.9%. Further, in the test on NCI/ADR-RES ovarian, the growth is 44%.
Take `CN(C)c1ccc(/C=N/NC(=O)c2cccc3ccccc23)c(Cl)c1`: the growth was 28% in the test with SK-MEL-2 melanoma; 45.2% in the test on EKVX NSCLC; 42.9% with SN12C renal; 57.5% in the test on UO-31 renal; 63.8% in the test with TK-10 renal; 51.2% in the test with ACHN renal. Further, the growth with CAKI-1 renal is 48.5%; with A498 renal it was -3.25% (active); in the test with CCRF-CEM leukemia it was 10.1%; in the test on MOLT-4 leukemia it was 15.5%; with RPMI-8226 leukemia it was 7.96% (active); in the test on OVCAR-8 ovarian, 36.5%. Moreover, the growth was 58.1% in the test on OVCAR-5 ovarian; 50.9% with OVCAR-4 ovarian; 16.9% with SK-OV-3 ovarian; 46.1% in the test on IGROV1 ovarian; -17.4% (active) with OVCAR-3 ovarian; 42.2% in the test on HS 578T breast. The growth in the test with NCI/ADR-RES ovarian was -9.37% (active).
Take `N#Cc1c(N)nc(-c2cc(F)cc(C(F)(F)F)c2)nc1-c1ccccc1F`: the growth with SK-MEL-2 melanoma is 90.4%; in the test on EKVX NSCLC it was 38.6%; in the test with SN12C renal, 24.9%; with UO-31 renal, 33.3%; with TK-10 renal, 38.1%; in the test on ACHN renal it was 2.03% (active). Besides, the growth was 78.1% with CAKI-1 renal; 5.56% (active) in the test on A498 renal; 50.1% in the test on MOLT-4 leukemia; 23.6% in the test with SR leukemia; 70.9% with RPMI-8226 leukemia; 35.8% with OVCAR-8 ovarian. In addition, the growth was 61.1% in the test with OVCAR-5 ovarian; 5.1% (active) with OVCAR-4 ovarian; 46.6% with SK-OV-3 ovarian; 38.6% in the test on IGROV1 ovarian; 37.5% in the test on OVCAR-3 ovarian; 18.4% with HS 578T breast. Also, the growth in the test on NCI/ADR-RES ovarian is 49.3%.
`O=C(O)c1cn(C2CC2)c2cc(N3CCN(C(=O)c4cc(-c5ccc(Cl)cc5)nc5ccccc45)CC3)c(F)cc2c1=O`: the growth in the test with SK-MEL-2 melanoma was 101%; in the test on EKVX NSCLC it was 85.5%; in the test on SN12C renal, 90.9%; in the test on UO-31 renal, 35.8%; in the test on TK-10 renal, 113%; in the test on ACHN renal it was 87.3%. The growth with CAKI-1 renal was 60.2%; in the test on A498 renal, 74.2%; in the test with MOLT-4 leukemia, 82.1%; in the test with SR leukemia it was 47.4%; in the test with RPMI-8226 leukemia, 81.8%; with OVCAR-8 ovarian, 89.9%. Further, the growth is 98.2% with OVCAR-5 ovarian; 98.6% in the test with OVCAR-4 ovarian; 77.9% in the test on SK-OV-3 ovarian; 51.4% in the test on IGROV1 ovarian; 100% with OVCAR-3 ovarian; 94% with HS 578T breast. Besides, the growth in the test on NCI/ADR-RES ovarian is 98.9%.
Take `O=C(CCCSc1nc(-c2ccccc2)cc(-c2ccc(Cl)cc2)n1)NO`: the growth in the test with SK-MEL-2 melanoma is 16.4%; with EKVX NSCLC, -10.5% (active); with SN12C renal it was 6.93% (active); in the test with UO-31 renal it was -26.4% (active); with TK-10 renal it was 21.9%; in the test with ACHN renal it was -0.78% (active). Besides, the growth was 2.37% (active) in the test on CAKI-1 renal; -15.3% (active) in the test on A498 renal; 11.2% with MOLT-4 leukemia; 26.3% in the test on SR leukemia; -6.47% (active) in the test on RPMI-8226 leukemia; 14.2% in the test on OVCAR-8 ovarian. For the same compound, the growth in the test with OVCAR-5 ovarian is 9.63% (active); in the test with OVCAR-4 ovarian, 22.3%; in the test with SK-OV-3 ovarian, 11.7%; in the test with IGROV1 ovarian, 22.3%; in the test on OVCAR-3 ovarian it was 7.27% (active); in the test on HS 578T breast, 50.9%. Also, the growth with NCI/ADR-RES ovarian is -22% (active).
